Bioassay records from PubChem.
A selection: hits, their analogues and other compounds. The true share with any hit is near 14%.
Shiga toxin inh: blocks Shiga toxin action in Vero cells | inhibition, % at 38.7 µM | Vero cells, Shiga toxin protein synthesis inhibition reporter | hit rate 9.2% among 290,000 | AID 2315; in the data active means inhibition mostly above about 28%, no sharp cut-off; inactive means mostly below about 43%; further: 0% is about no effect
LmPK inhibitor: LmPK (Leishmania mexicana) enzyme inhibition; hit rate 0.37% among 290,000; purified LmPK, Kinase-Glo ATP luminescence, 1 h; Potency, µM (series often up to 57.5 µM), for inactives: at the top dose activity change, negative = inhibition, hits mostly inhibitors; Q27686; further: potency means the concentration at half of the fitted maximal effect; on the % scale 0 is the no-effect control and ±100 the full control effect
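qHTS format; LmPK 0.1 nM; substrates PEP 0.5 mM and ADP 0.1 mM. One-hour room-temperature incubation, then coupled luciferase luminescence; 0.5 nM enzyme wells mark activation.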
Cycloheximide cs: counter-screen for Shiga toxin inhibitors: cycloheximide protein synthesis inhibition; cell reporter, cycloheximide protein synthesis inhibition counterscreen; max response, %; hit rate 12% among 300,000; AID 2314; in the data active means max response mostly above about 13%, no sharp cut-off; inactive means mostly below about 14%; further: read at 38.3 µM for the half of the compounds with a filed dose; 0% is about no effect
FBPA Giardia inh: Giardia lamblia aldolase inhibition; hit rate 0.71% among 290,000; Potency, µM (top dose mostly 59.6 µM), for the others: at the top dose activity, negative = inhibition, usual class: inhibitors; purified Giardia FBPA; further: potency means the concentration at half of the fitted maximal effect; on the % scale 0 is the no-effect control and ±100 the full control effect; nearly all actives have a fitted effect of over 55% in size
Target sequence (A8B2U2 whole entry, looked up): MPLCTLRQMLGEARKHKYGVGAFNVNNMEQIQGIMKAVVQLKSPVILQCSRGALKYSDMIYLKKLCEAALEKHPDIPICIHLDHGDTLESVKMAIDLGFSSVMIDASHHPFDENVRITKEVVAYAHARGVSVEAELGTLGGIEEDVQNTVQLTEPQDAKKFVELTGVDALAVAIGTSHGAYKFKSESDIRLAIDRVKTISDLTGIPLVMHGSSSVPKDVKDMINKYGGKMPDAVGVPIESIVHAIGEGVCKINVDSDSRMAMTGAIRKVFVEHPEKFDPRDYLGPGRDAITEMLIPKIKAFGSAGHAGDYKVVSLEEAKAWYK
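Giardia FBPA (40 nM reagent) was preincubated 10 min at RT with compound (up to 57.5 uM final), then substrate plus GAPDH/TPI/NAD/arsenate coupling system with diaphorase/resazurin was added; resorufin fluorescence (525/598 nm) was read after 20 min.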
NS1 inh: blocks influenza NS1 protein function | Potency, µM (doses to about 46.1 µM), for inactives: at the top dose activity, positive = more growth | hit rate 0.4% among 270,000; calls by dose curve; further: potency means the concentration at half of the fitted maximal effect; actives are rising curves; nearly all actives have a fitted effect of over 50% in size
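A cell-based growth assay was used: compounds that relieve NS1-induced slow growth of budding yeast raise OD600. Assay medium was yeast nitrogen base with ammonium sulphate and -URA supplement, pH 6.0, with 2% galactose.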
* hit, by the source's call; ? = inconclusive; . = not tested or not shown; [ ] = remark or other dose. Unless noted, the call rests on the fitted dose curve; in most records, active means well fitted curve in the direction sought with a large enough effect; inconclusive means small, poorly fitted or top-dose-only effect, or another doubt; inactive means no such curve, though single readings can be large; an effect the other way counts as inactive or inconclusive.

SMILES	Shiga toxin inh	LmPK inhibitor	Cycloheximide cs	FBPA Giardia inh	NS1 inh
Cc1cccc(-c2nnc(SCC(=O)N3CCCC3)o2)c1	93*	-9%	19*	7%	-1%
Cc1cc(=O)oc2c(C)c(OC(C)C(=O)NCc3ccccn3)ccc12 (stereo not given)	-15	3%	7	18%	1%
O=C(Nc1ccc2c(c1)OCO2)c1ccc(=O)[nH]n1	52*	-3%	18*	0%	4%
O=C(Nc1ccc(N2CCCC2)c(Cl)c1)c1cccs1	95*	?	71*	-26%	-35%
N#Cc1ccc2[nH]cc(CCO)c2c1	8	-3%	-2	-9%	1%
CCN(C(=O)C1CCCN(c2ncnc3c2nc2n3CCCCC2)C1)c1cccc(Cl)c1 (stereo not given)	-10	4%	-4	2%	-67%
CC(C)C[C@@H](CSc1ccc(Br)cc1)N1CCN(CC(C)C)CCC1=O	75*	6%	18*	2%	-7%
COc1ccc2c(c1)C(=O)[C@H](O)[C@@H](c1ccc(OC)c(Br)c1)O2	54	1%	19*	0%	-28%
Nc1c(C(=O)Nc2ccc(Br)cc2)sc2nc(-c3ccncc3)ccc12	18	.	17	.	.
O=C(O)C1CCC[C@@H]2[C@@H]3CC(CN12)[C@@H]1CCCCN1C3 (stereo not given in full)	.	.	.	-9%	.
Cc1[nH]c2ccccc2c1C(=O)CSc1nncn1C	-2	-2%	-1	-8%	0%
c1ccc(-c2noc(CN3CCc4sccc4C3)n2)cc1	50	0%	18*	-7%	-7%
Cn1c2ccccc2c(=O)c2cc(C#Cc3ccccn3)ccc21	11	-9%	23*	-5%	6%
COc1ccc2c(c1)sc1nc(-c3ccccc3)cn12	-27	13µM*	-9	-23%	-122%
Cn1c(SCc2nc(-c3ccc(Cl)cc3)no2)nnc1-c1ccccc1	-7	1%	-1	2%	-63%
Cc1cc(C(=O)CSc2nncs2)c(C)n1-c1ccc2c(c1)OCO2	62*	-8%	26*	-17%	-36%
COc1cc(OC)cc(C(=O)Nc2ccc(-n3cnnn3)c(C)c2)c1	30*	14µM*	22*	-7%	-7%
CCC(C)(C)c1nnc(NC(=O)c2cccc([N+](=O)[O-])c2)s1	76*	-2%	14*	?	-2%
Cc1ccc2c(c1)sc[n+]2Cc1ccccc1	82*	4%	42*	-10%	0%
O=C(NC1CCC(CC2CCC(NC(=O)C(Cl)Cl)CC2)CC1)C(Cl)Cl (stereo not given)	.	2%	-1	1%	6%
COc1ccc2c(c1)CCc1c(C(=O)NCC(C)C)noc1-2	178*	-9%	39*	-14%	.
Cc1cc(OCCn2c(CCNC(=O)C3CCCCC3)nc3ccccc32)ccc1Cl	-9	.	-8	.	.
CCOc1ccc(C(=O)Nc2nnn(CC)n2)cc1	75*	-17%	36*	-1%	-11%
Cc1nc(SCC(=O)NCc2ccco2)c2c(C)c(C)sc2n1	-6	3%	8	5%	-12%
CCS(=O)(=O)N1Cc2ccccc2CC1C(=O)Nc1ccc(F)c(F)c1 (stereo not given)	82*	2%	37*	11%	-1%
SMILES	Shiga toxin inh	LmPK inhibitor	Cycloheximide cs	FBPA Giardia inh	NS1 inh
Cc1cnc(NC(=O)CSc2nnc(-c3ccccc3)o2)s1	44*	2%	41*	4%	3%
CC(C)(C)c1ccc2c(c1)OC(C(=O)N/N=C\c1ccccn1)CO2 (stereo not given)	42	0%	9	2%	-5%
Cc1nc2c(N=Nc3ccccc3F)c(N)nn2c(N)c1C#N	8	1%	16*	7%	-4%
Cc1ccc(-c2nc3ccccc3[nH]2)cn1	32*	-29%	22*	?	-23%
Cc1cc2c(cc1S(=O)(=O)NCc1ccc(N(C)C)cc1)OCC(=O)N2	8	1%	4	14%	-23%
CC(=O)c1cnn(-c2ccccc2)c1C	7	-2%	5	6%	.
COc1ccc(/C=C/C(=O)N(C)C2CCCCC2)cc1Br	78*	1%	26*	-4%	3%
COc1ccc(Cn2c(=S)[nH]c3cc(C(=O)N4CCN(c5ccccc5)CC4)ccc3c2=O)cc1	-1	-7%	-5	12%	15%
Cc1onc(-c2c(F)cccc2Cl)c1C(=O)NC1CC1	-10	-2%	-3	.	7%
COCC(=O)Nc1cc(C(=O)Nc2ccccc2)ccc1Cl	107*	?	36*	-5%	-34%
Cc1ccc(-c2ccc(C#N)c(=O)n2CC(=O)N(C)C)cc1	-7	4%	-2	-7%	12%
CC1CCN(C(=S)NC(=O)c2ccco2)CC1	50	-9%	33*	.	5%
c1ccc(Cn2nnc3c(N4CCN(Cc5ccc6c(c5)OCO6)CC4)ncnc32)cc1	-5	-6%	-3	-2%	-50%
COc1cc(S(=O)(=O)Nc2ccc(C)cc2)ccc1N=Cc1c(C)c(C#N)c(=O)n(C)c1O	-8	0%	-3	-21%	.
CCN(Cc1ccccc1)C(=O)CCS(=O)(=O)c1ccc2c(c1)CCN2C(C)=O	-2	2%	-1	13%	7%
O=C(CN1CCN(c2ccc(F)cc2)CC1)NCc1ccc(F)cc1	-17	-6%	-2	6%	-6%
COc1ccc2oc(=O)cc(CN(C)Cc3ccccc3)c2c1	-5	3%	-4	2%	-9%
COc1ccc(Cl)cc1S(=O)(=O)NC(C)C(=O)NCc1cccnc1 (stereo not given)	-18	9%	-4	3%	-4%
O=c1[nH]c(CSc2nc3ccccc3s2)nc2cc(Cl)ccc12	25	1%	9	-4%	10%
CCCc1nnc(NC(=O)c2nc(S(=O)(=O)Cc3ccc(C)cc3)ncc2Cl)s1	44*	-13%	30*	.	10%
O=c1[nH]c(Cc2ccc(F)cc2)nc2scc(-c3ccc(F)cc3)c12	28	-1%	17*	2%	7%
CC(C)(C)c1csc(NC(=O)Nc2ccccc2)n1	72*	-3%	51*	-15%	.
O=C(CN1C(=O)S/C(=C/c2ccccn2)C1=O)N1CCOCC1	23	-11%	10	.	-2%
CC(C)[C@@H](CC(=O)N[C@@H]1CCNC[C@H]1C(=O)N[C@H](CC(=O)N[C@@H](CCC(=O)O)CC(=O)O)Cc1c[nH]c2ccccc12)NC(=O)C[C@H](Cc1ccccc1)NC(=O)[C@@H]1CCCC[C@H]1N	.	.	.	-17%	.
COc1ccccc1NC(=O)C1=C(C)NC(=O)NC1c1ccc(C)cc1 (stereo not given)	-9	0%	-2	0%	-8%
CC(C)N(CCCNC(=O)C1CCN(C(=O)c2cc3sccc3n2C)CC1)Cc1ccccc1	-5	-8%	-6	.	-16%
CCOc1cc(C2Nc3ccccc3NC3=C2C(=O)CC(C)(C)C3)ccc1O (stereo not given)	7	-3%	14*	7%	-5%
CCOC(=O)C1CCN(c2ccc(-c3cccs3)nn2)CC1	99*	14µM*	37*	3%	-9%
